# This is part of a sample that, as a whole, favours compounds with a hit. Of some 83,000 tested, about 20% had one in any assay.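 Method: cells in 96-well plates; compound added at one concentration; 48 h incubation; percent growth measured; values under 10 scored active.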 A number with no mark means an inactive call. Calls of active or inactive are those of the source.
# System: MDA-MB-468 breast
# Assay: NCI-60 one-dose screen, 48 h (100 = growth as untreated, 0 = no growth, -100 = all killed)
# Conditions: 10 µM unless noted
row,Compound,growth
1,N=c1c2ccccc2nc2n1CCCCC2,103%
2,COC(=O)[C@]12CCC(C)(C)C[C@H]1[C@H]1/C(=N/OCCc3nn[nH]n3)C[C@@H]3[C@@]4(C)CC[C@H](OC(C)=O)C(C)(C)[C@@H]4CC[C@@]3(C)[C@]1(C)CC2,17.3%
3,COc1ccc(/C=C/C(=O)Nc2cccnc2Nc2ccc(F)cc2)cc1,84%
4,O=C(CCCC(=O)N/N=C/c1cc(Cl)ccc1O)N/N=C\c1cc(Cl)ccc1O,10.3%
5,N=C(N)c1ccc(-c2ccc(-c3ccc(Cl)cc3)o2)nc1,-88.7% (active)
6,Cc1ccc2c(n1)C(=O)C(Cl)=C(Nc1ccc(C(C)C)cc1)C2=O,-44.8% (active)
7,CCN1C(=O)N(CC)C2C1NN=c1s/c(=C3\C(=O)N(CC(C)(C)C)c4ccccc43)c(=O)n12 (stereo not given),18%
8,Cc1nn(-c2ccccc2)c2nc(Cl)c(C=O)c(-c3ccccc3)c12,94.7%
9,COC(=O)CCC/C=C\C[C@H]1C=CC(=O)/C1=C/C[C@@H](O)CCc1cccc(C(F)(F)F)c1,-14.5% (active)
10,N#Cc1cnn2c(-c3ccc(Cl)cc3)nc(NC3CC3)nc12,97%
11,C=C(OC(C)=O)c1ccccc1,103%
12,CCOC(=O)c1cc(C(=O)c2cc(OC)c(OC)c(OC)c2)n2ccc(-c3ccncc3)cc12,99.1%
13,O=NC1CC=CCC1c1ccccc1 (stereo not given),104%
14,CC(=O)OCCC/C(=C\c1ccc2ccccc2c1)[N+](=O)[O-],-55.4% (active)
15,CC[C@H](C)C(=O)O[C@H]1CCC=C2C=C[C@H](C)[C@H](CC[C@@H]3CC=CC(=O)O3)[C@H]21,85%

# Reference: PubChem BioAssay (NCI)
